PubChem BioAssay
A number with no mark means an inactive call. The rule behind the calls is not given here.

target: Pantothenate synthetase (Mycobacterium tuberculosis (strain ATCC 25618 / H37Rv)) (UniProt P9WIL5); assay: Coupled enzyme confirmation of inhibitors against recombinant Mtb PanC (AID 375); details: coupled enzyme assay; at 10 µM, active compounds read high;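 note: 0% = full reaction with vehicle and 100% = no enzyme background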
Sequence (P9WIL5 whole entry, looked up): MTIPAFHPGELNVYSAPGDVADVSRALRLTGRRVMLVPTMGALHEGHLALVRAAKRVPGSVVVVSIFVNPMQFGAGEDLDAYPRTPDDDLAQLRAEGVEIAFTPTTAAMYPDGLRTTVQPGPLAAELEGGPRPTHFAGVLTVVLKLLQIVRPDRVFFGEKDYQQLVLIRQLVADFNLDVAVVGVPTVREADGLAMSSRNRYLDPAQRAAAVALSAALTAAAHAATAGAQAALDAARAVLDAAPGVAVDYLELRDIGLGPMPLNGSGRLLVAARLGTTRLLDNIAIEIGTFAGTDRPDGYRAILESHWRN

For O=C(CSc1nc(-c2ccco2)cc(C(F)(F)F)n1)N1CCCc2ccccc21, which inhibition is on record?
Its inhibition is 5%.

O=S(=O)(c1ccc2c(c1)OCCO2)N(Cc1ccc(F)cc1)Cc1nnc(-c2cccs2)o1 was tested. Which inhibition did it give?
Its inhibition is 5%.

For COC(=O)CCC(NC(=O)c1cc(-c2ccc3c(c2)OCCO3)oc1C)C(=O)OC (stereo unspecified), which inhibition is on record?
The inhibition was 0%.

With Nc1ccc(S(=O)(=O)Nc2ncccn2)cc1 as the compound, how does the inhibition read?
Its inhibition is 6%.

For CC(C)CCNC(=O)CCNS(=O)(=O)c1ccc(Cl)cc1, which inhibition is on record?
Its inhibition is 0%.

Which inhibition does the source give for O=C(CN1CCN(c2cccc(Cl)c2)CC1)N1CCCC1 here?
The inhibition was 4%.

Which inhibition does the source give for COc1ccc(C2C3=C(CCCC3=O)Nc3nc(SCc4ccccc4)nn32)cc1OC (stereo unspecified) here?
Its inhibition is 0%.

With COc1ccc(C(=O)N(CCCO)Cc2cc3c(C)ccc(C)c3[nH]c2=O)cc1OC as the compound, how does the inhibition read?
The inhibition was 0%.

How did the inhibition turn out when Cn1cccc1Cc1nnc(SCC(=O)N2CCOCC2)n1-c1ccc(F)cc1 was run?
Its inhibition is 0%.

Which inhibition does the source give for Cc1ccc(SCCNS(=O)(=O)c2ccc(F)cc2)cc1 here?
Its inhibition is 1%.

How did the inhibition turn out when CCOCCn1cnc2sc(C(=O)Nc3nc(C)c(C(=O)OCC)s3)c(C)c2c1=O was run?
Its inhibition is 13%.

CCOC(=O)c1[nH]c(CSc2nnc(-c3ccncc3)n2CCOC)c(C(=O)OCC)c1C was tested. Which inhibition did it give?
The inhibition was 3%.

For O=C(COC(=O)c1ccccc1C(=O)c1ccccc1)c1ccco1, which inhibition is on record?
The inhibition was 0%.

How did the inhibition turn out when Cc1ccc(S(=O)(=O)N2CCC(C(=O)N3CCC[C@H]3C(=O)NCc3ccccc3)CC2)cc1 was run?
The inhibition was 0%.

COc1ccc2c(c1)c1c(n2C(C)=O)C(OC(C)=O)=NCC1 was tested. Which inhibition did it give?
Its inhibition is 0%.

For CS(=O)(=O)N(CC(=O)Nc1ccc2c(c1)OCCO2)Cc1ccccc1, which inhibition is on record?
Its inhibition is 2%.
